# Measured values from PubChem BioAssay.
# Activity calls are given as the source filed them. Unless noted, how the calls were made is not given here.
# What was measured:
# [1] = compounds binding Alexa647 anti-His antibody – biochemical, small-molecule microarray, 635 nm fluorescence, artefact control for SMM control protein annotation, primary screen (AID 1128); details: higher = more signal;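 further: score merges feature fluorescence with signal-to-noise for each printed compound spot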
# [2] = tested on: Human papillomavirus type 1a E7 protein (residues 1-88); experiment: HPV1a E7 small-molecule binders, primary screen, biochemical, small-molecule microarray, residues 1-88, 635 nm (AID 1129); details: small-molecule microarray binding, fluorescence 635 nm; higher = more signal
# [3] = molecular target: Focal adhesion kinase 1 (Homo sapiens) (UniProt Q05397); experiment: PTK2 protein binding on printed compound slides – biochemical, small-molecule microarray, 635/667 nm fluorescence, BSA, DTT, primary screen (AID 1130); details: 635 nm fluorescence, higher = more signal;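 further: composite of spot emission at 667 nm and signal to noise over triplicate slides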
# [4] = tested on: Fibrinogen (Alexa647-labelled); experiment: Alexa647-fibrinogen binding to printed small molecules – biochemical, small-molecule microarray, 635/667 nm fluorescence, artefact control for SMM control-protein annotation, profiling panel (AID 1131); details: fibrinogen-A647 binding fluorescence, higher = more signal;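 further: z-score merges 667 nm fluorescence with per-spot signal-to-noise over triplicate slides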
# [5] = molecular target: Follistatin (Homo sapiens) (UniProt P19883); experiment: FST protein binding to printed compounds – biochemical, small-molecule microarray, 635/667 nm fluorescence, primary screen (AID 1132); details: 635 nm fluorescence, higher = more signal
# [6] = molecular target: Fibroblast growth factor 2 (Homo sapiens) (UniProt P09038); experiment: basic fibroblast growth factor binding to printed compounds – biochemical, small-molecule microarray, 635/667 nm fluorescence, primary screen (AID 1133); details: FGF2, fluorescence 635/667, higher = more signal
# [7] = JC-1 mitochondrial potential readout, lung cancer cells – cell-based, A549, JC-1 fluorescence, basal, 24 h, 100 nL, profiling panel (AID 1138); details: higher = more signal;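 further: A549 lung adenocarcinoma cells under basal conditions with no added stimulus; test concentration not given here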
# Lefty1 = Lefty1 protein binding to printed compounds – biochemical, small-molecule microarray, 635/667 nm fluorescence, primary screen (AID 1139); details: fluorescence 635/667, higher = more signal
# [8] = tested on: wheat germ agglutinin (Triticum aestivum), Alexa647-labelled; experiment: Alexa647-WGA lectin binding to printed small molecules – biochemical, small-molecule microarray, 635/667 nm fluorescence, artefact control for SMM control-protein annotation, profiling panel (AID 1140); details: WGA-A647 binding, 635 nm fluorescence, higher = more signal;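 further: score merges 667 nm feature emission with signal to noise over triplicate slides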
# [9] = molecular target: Luciferin 4-monooxygenase (Photinus pyralis) (UniProt P08659); experiment: inhibition of purified Photinus pyralis luciferase – biochemical, luminescence, purified enzyme, 2006 set, primary screen (AID 1141); details: purified firefly luciferase, SteadyGlo luminescence, 30 min; higher = more signal, called active from +8 up or from −8 down;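 further: cell-free assay with purified firefly luciferase at 100 ng per well in PBS; test concentration not given here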
# [10] = tested on: Wnt5a (protein binding on small-molecule microarray); experiment: small molecules binding Wnt5a protein – biophysical, small-molecule microarray, 635/667 nm fluorescence, primary screen (AID 1142); details: 635 nm fluorescence, higher = more signal;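 further: fluorescence read at 667 nm with signal to noise per printed feature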
# [11] = ATP-based viability of Huh7 replicon cells – cell-based, CellTiter-Glo luminescence, basal, 48 h, cytotoxicity control for HCV replication inhibitor project, primary screen (AID 1143); details: higher = more signal, called active from +8 up or from −8 down;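 further: Huh7 hepatoma cells carrying a hepatitis C replication reporter with no stimulus; test concentration not given here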
# [12] = Pseudomonas biofilm growth suppression – PAO1 strain, BacTiter-Glo luminescence, LB-PBS, primary screen (AID 1144); details: P. aeruginosa PAO1 biofilm, 12 h, higher = more signal
# [13] = basal CRE-LacZ reporter activity in PC12 – cell-based, unstimulated, primary screen (AID 1145); details: no forskolin, luminescence, 4.5 h, higher = more signal, called active from +8 up or from −8 down
# [14] = forskolin-driven CRE-LacZ activity in PC12 – cell-based, CRE-LacZ reporter, forskolin-stimulated, primary screen (AID 1146); details: luminescence, 4.5 h, higher = more signal, called active from +8 up or from −8 down;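 further: PC12 cells with 6xCRE LacZ reporter stimulated by forskolin 10 µM; beta-galactosidase reporter signal reflecting CREB driven transcription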
# [15] = molecular target: Streptavidin (Streptomyces avidinii) (UniProt P22629); experiment: compounds binding control protein streptavidin – biophysical, small-molecule microarray, 635/667 nm fluorescence, artefact control for SMM compound annotation, primary screen (AID 1147); details: higher = more signal;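 further: signal reflects streptavidin binding to arrayed compounds as a control protein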
# [16] = probe aInhba binding on compound microarray – biochemical, small-molecule microarray, 635/667 nm fluorescence, primary screen (AID 1148); details: higher = more signal;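 further: score merges 667nm spot fluorescence with signal-to-noise for antibody binding to printed compounds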
# Torsin-1A (Homo sapiens) [17] = molecular target: Torsin-1A (Homo sapiens) (UniProt O14656); experiment: TOR1A wild-type binding on microarray – cell lysate, small-molecule microarray, lysate, 635/667 nm, primary screen (AID 1149); details: COS7 hTOR1A-WT lysate, 635 nm fluorescence, higher = more signal
# Torsin-1A (Homo sapiens) [18] = molecular target: Torsin-1A (Homo sapiens) (UniProt O14656); experiment: torsin A mutant lysate binding on microarrays – cell lysate, small-molecule microarray, COS7 lysate, 635/667 nm fluorescence, primary screen (AID 1150); details: COS7 hTOR1A mutant lysate, 635 nm fluorescence, higher = more signal;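 further: score pools 667 nm emission and signal to noise measuring lysate protein binding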
# [19] = tested on: Sonic hedgehog protein (Shh); experiment: Sonic hedgehog microarray binding compounds – biochemical, small-molecule microarray, 635/667 nm fluorescence, primary screen (AID 1151); details: 635 nm fluorescence, higher = more signal;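 further: Shh protein binding to compounds spotted on small-molecule microarray slides; score combines spot fluorescence intensity with signal-to-noise across triplicate slides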
# Follistatin (Homo sapiens), sequence (P19883 whole entry, looked up): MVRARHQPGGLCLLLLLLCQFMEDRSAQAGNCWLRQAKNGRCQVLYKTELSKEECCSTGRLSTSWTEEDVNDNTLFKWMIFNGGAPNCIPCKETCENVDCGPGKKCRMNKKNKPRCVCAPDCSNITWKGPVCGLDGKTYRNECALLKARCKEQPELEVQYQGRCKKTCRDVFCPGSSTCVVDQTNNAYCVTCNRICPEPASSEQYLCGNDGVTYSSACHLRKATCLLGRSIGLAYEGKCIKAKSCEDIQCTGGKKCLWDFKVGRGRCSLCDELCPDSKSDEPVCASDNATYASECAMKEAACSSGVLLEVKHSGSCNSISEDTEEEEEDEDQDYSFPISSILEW
# Focal adhesion kinase 1 (Homo sapiens), sequence (Q05397 whole entry, looked up): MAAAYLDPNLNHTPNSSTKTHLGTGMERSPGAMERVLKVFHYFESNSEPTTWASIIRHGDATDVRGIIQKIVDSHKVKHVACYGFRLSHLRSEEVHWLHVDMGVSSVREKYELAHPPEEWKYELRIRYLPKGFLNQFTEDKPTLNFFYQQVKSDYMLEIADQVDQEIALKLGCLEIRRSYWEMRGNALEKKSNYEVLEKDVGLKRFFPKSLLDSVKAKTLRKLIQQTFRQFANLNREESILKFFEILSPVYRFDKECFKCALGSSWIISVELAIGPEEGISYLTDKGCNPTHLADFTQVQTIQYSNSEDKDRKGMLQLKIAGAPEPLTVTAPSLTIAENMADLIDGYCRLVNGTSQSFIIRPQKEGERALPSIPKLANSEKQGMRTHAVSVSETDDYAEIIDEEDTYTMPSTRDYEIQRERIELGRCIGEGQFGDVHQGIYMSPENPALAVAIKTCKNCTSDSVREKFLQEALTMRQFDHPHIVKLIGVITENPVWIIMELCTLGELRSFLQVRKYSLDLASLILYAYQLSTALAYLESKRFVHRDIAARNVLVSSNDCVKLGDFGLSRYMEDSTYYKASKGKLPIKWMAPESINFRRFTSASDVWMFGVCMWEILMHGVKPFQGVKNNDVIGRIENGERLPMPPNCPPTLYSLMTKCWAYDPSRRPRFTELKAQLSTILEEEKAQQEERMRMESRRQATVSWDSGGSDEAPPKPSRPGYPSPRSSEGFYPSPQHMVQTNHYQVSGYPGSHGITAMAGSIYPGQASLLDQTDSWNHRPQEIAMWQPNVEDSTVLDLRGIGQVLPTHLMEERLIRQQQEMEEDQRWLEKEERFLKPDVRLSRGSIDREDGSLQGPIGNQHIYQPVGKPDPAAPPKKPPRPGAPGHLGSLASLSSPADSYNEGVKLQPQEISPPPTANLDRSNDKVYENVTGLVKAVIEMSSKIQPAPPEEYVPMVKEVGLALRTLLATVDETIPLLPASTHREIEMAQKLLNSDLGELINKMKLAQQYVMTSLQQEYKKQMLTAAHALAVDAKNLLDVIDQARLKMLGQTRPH
# Torsin-1A (Homo sapiens), sequence (O14656 whole entry, looked up): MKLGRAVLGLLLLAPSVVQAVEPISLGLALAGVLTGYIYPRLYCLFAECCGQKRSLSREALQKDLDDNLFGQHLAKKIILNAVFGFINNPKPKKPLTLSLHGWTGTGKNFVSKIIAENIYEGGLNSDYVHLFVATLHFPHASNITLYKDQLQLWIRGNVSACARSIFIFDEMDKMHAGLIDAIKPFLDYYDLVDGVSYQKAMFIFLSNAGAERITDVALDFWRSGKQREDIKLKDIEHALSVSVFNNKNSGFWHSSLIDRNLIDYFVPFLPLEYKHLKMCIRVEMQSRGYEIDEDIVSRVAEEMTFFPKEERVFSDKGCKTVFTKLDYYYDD
# Fibroblast growth factor 2 (Homo sapiens), sequence (P09038 whole entry, looked up): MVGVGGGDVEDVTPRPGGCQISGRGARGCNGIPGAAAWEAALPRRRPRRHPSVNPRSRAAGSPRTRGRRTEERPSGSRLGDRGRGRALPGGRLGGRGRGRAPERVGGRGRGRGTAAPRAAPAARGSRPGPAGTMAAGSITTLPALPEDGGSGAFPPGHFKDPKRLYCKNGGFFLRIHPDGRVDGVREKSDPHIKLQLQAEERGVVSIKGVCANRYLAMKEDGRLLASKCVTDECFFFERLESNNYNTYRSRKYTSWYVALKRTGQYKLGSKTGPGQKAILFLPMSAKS
# Luciferin 4-monooxygenase (Photinus pyralis), sequence (P08659 whole entry, looked up): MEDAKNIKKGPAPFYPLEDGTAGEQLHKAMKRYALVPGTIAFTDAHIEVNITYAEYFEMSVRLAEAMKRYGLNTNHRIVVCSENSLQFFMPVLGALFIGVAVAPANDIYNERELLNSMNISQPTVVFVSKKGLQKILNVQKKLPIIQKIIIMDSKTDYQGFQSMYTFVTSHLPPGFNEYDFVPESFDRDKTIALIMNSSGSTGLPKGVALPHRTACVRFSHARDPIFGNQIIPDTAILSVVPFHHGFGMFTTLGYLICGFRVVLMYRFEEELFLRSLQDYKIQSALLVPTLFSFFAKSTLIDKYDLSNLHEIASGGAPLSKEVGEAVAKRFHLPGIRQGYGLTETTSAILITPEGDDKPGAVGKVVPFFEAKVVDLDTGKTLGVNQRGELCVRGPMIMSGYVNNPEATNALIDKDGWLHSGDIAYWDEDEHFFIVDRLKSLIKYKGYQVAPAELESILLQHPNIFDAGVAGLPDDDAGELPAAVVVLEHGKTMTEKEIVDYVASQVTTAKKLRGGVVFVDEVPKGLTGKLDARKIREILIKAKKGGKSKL
# Streptavidin (Streptomyces avidinii), sequence (P22629 whole entry, looked up): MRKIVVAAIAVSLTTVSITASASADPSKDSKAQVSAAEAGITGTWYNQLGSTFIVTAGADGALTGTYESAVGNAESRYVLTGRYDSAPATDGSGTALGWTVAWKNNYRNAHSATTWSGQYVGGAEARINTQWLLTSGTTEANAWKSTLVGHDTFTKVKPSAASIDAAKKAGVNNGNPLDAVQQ
Compound,composite z-score [1],composite z-score [2],composite z-score [3],composite z-score [4],composite z-score [5],composite z-score [6],z-score [7],composite z-score (Lefty1),composite z-score [8],z-score [9],composite z-score [10],z-score [11],z-score [12],z-score [13],z-score [14],composite z-score [15],composite z-score [16],composite z-score (Torsin-1A (Homo sapiens) [17]),composite z-score (Torsin-1A (Homo sapiens) [18]),composite z-score [19]
O=C1OCCC/C=C\[C@H]2OC34C=CCN(Cn5nnc6ccccc65)C(=O)[C@H]3N(CCCO)C(=O)[C@@H]4C12 (stereo not given in full),3.1,-0.162,-0.0245,-1.94,-0.99,-1.06,-0.275,-0.517,-0.107,0.656 (inactive),-0.8,0.464 (inactive),-0.354 (inactive),-0.623 (inactive),0.168 (inactive),-1.29,-0.182,-2.04,1.14,-0.144
COc1cc(CO)cc(I)c1O[C@H]1C=C(C(=O)NCCO)C[C@@H](N(CCc2cccc(F)c2)C(=O)CCC2CCCC2)[C@@H]1O,2.62,1.19,0.218,0.819,1.46,1.76,-0.172,1.49,0.524,1.38 (inactive),1.38,-6.09 (inactive),-0.986 (inactive),6.93 (inactive),-0.374 (inactive),0.628,0.0872,0.727,1.26,1.89
O=C1C2C=CC(C(O)CCc3ccccc3)N(Nc3ccccc3)C2C(=O)N1c1ccccc1 (stereo not given),1.89,1.23,0.477,0.889,0.471,-0.464,-0.411,0.38,1.44,-0.0874 (inactive),0.742,0.267 (inactive),-0.857 (inactive),0.819 (inactive),-0.0219 (inactive),2.32,0.372,0.143,0.82,-0.365
COc1ccc(C#Cc2ccc3c(c2)[C@]2(C(=O)N3)[C@H](c3ccc(OCCO)cc3)N3[C@H](c4ccccc4)[C@H](c4ccccc4)OC(=O)[C@H]3[C@@H]2C(=O)Nc2nc3ccccc3s2)cc1,0.842,1.17,0.862,0.88,1.3,1.28,-2.06,1.57,0.764,-3.84 (inactive),0.603,-2.92 (inactive),-1.54 (inactive),0.918 (inactive),-0.203 (inactive),1.07,0.143,1.15,0.564,1
Cc1cc(C)c(C(O)C2C=CC3C(=O)NC(=O)C3N2Nc2ccccn2)c(C)c1 (stereo not given),0.735,1.03,0.471,0.925,1.11,-0.719,0.513,0.0668,0.994,-1.56 (inactive),-0.265,0.882 (inactive),-0.644 (inactive),-0.14 (inactive),-0.0376 (inactive),0.545,0.0599,-0.145,0.736,-0.095
C=CC[C@@]1(C(=O)NCCN2CCOCC2)N=C(c2ccc(OCCCO)cc2)O[C@@H]1c1ccccc1CN=[N+]=[N-],2.83,1.23,0.269,0.216,0.898,-0.224,0.127,-0.0903,1,-3.74 (inactive),0.13,-4.2 (inactive),-0.557 (inactive),0.526 (inactive),-1.22 (inactive),0.349,-0.197,0.598,1.16,-0.0578
CCOC(=O)C[C@H]1[C@H](OC(=O)c2ccc(C(=O)c3ccccc3)cc2)[C@@H](NC(=O)c2ccc3ccccc3n2)c2cc(OCCCO)ccc2N1C(=O)c1ccc2ccccc2n1,-0.0631,1.06,-0.0481,0.887,0.37,0.146,1.5,0.105,0.515,-0.857 (inactive),0.211,0.0729 (inactive),-0.754 (inactive),2.05 (inactive),-1.22 (inactive),0.47,0.0778,0.323,0.134,-0.0692
NC(=O)[C@]1(Cc2ccccc2)N=C(c2ccc(OCCCO)cc2)O[C@@H]1c1ccccc1,1.15,1.12,0.246,0.977,0.368,-0.555,-1.04,-0.524,1.05,-0.354 (inactive),0.0788,-2.3 (inactive),-0.783 (inactive),5.59 (inactive),1.49 (inactive),0.452,0.0872,-0.783,-0.0179,-0.955
C#C[C@H](O[Si](C#CCCCCCC)(C(C)C)C(C)C)c1ccccc1,0.272,0.203,-0.308,-0.152,0.481,-0.471,-0.562,0.605,-0.174,1.25 (inactive),-0.348,-0.0715 (inactive),0.0625 (inactive),0.353 (inactive),0.262 (inactive),-0.0246,-0.17,0.236,0.0769,-0.102
COc1ccccc1CN1C(=O)c2ccccc2[C@](Cc2ccccc2I)(C(=O)NCc2ccccc2)[C@@H]1c1ccc(CO)cc1,-0.0448,0.406,-0.2,0.414,-0.526,-0.243,0.109,-0.88,0.687,0.0375 (inactive),0.0733,-0.553 (inactive),0.166 (inactive),-0.412 (inactive),-0.0005 (inactive),-0.476,0.0627,0.999,2.06,-0.197
